The whole screen tested about 5,500 compounds, of which about 2,000 (36%) were called active. Inconclusive results (about 18%) are left out. Rule as the data show it: active = normalized growth mostly below about 0.91 (no sharp cut-off); inconclusive = no clear call, values can overlap the other calls; inactive = mostly above about 0.92. The list shows a part of the results.
Assay: chemical genetic growth profiling, strain panel (AID 1159580);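 also: tested at 20 µM; growth read once vehicle control cultures reached saturation at 30 °C; 1 = growth at the plate median or of vehicle wells; lower values mean less growth of the strain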
Conditions: S. cerevisiae deletion strains, growth OD

Measured: normalized growth

N#C/C(=C\c1ccc(C(F)(F)F)cc1)c1ccc(O)cc1
inactive: locus YAR019C, strain CDC15, stronger effect = lower value 0.969 | locus YBL105C, strain PKC1, stronger effect = lower value 0.968 | locus YBR135W, strain CKS1, stronger effect = lower value 0.965 | locus YBR136W, strain MEC1, stronger effect = lower value 0.97 | locus YBR160W, strain CDC28, stronger effect = lower value 0.976 | locus YDL017W, strain CDC7, stronger effect = lower value 0.966 | locus YDL028C, strain MPS1, stronger effect = lower value 0.976 | locus YDL101C, strain DUN1, stronger effect = lower value 0.979 | locus YDL108W, strain KIN28, stronger effect = lower value 0.972 | locus YDL132W, strain cdc53, stronger effect = lower value 0.973 | locus YDR052C, strain DBF4, stronger effect = lower value 0.988 | locus YDR054C, strain cdc34, stronger effect = lower value 0.96 | locus YDR226W, strain ADK1, stronger effect = lower value 0.969 | locus YFL009W, strain cdc4, stronger effect = lower value 0.967 | locus YFL029C, strain CAK1, stronger effect = lower value 0.978 | locus YFR003C, strain YPI1, stronger effect = lower value 0.971 | locus YFR028C, strain CDC14, stronger effect = lower value 0.964 | locus YIL147C, strain SLN1, stronger effect = lower value 0.974 | locus YJL128C, strain PBS2, stronger effect = lower value 0.913 | locus YJR016C, strain ILV3, stronger effect = lower value 0.974 | locus YKL193C, strain SDS22, stronger effect = lower value 0.972 | locus YMR001C, strain CDC5, stronger effect = lower value 0.96 | locus YMR277W, strain FCP1, stronger effect = lower value 0.963 | locus YNL006W, strain LST8, stronger effect = lower value 0.959 | locus YNL161W, strain CBK1, stronger effect = lower value 0.967 | locus YNL207W, strain RIO2, stronger effect = lower value 0.961 | locus YNL222W, strain SSU72, stronger effect = lower value 0.964 | locus YOL078W, strain AVO1, stronger effect = lower value 0.973 | locus YOR329C, strain SCD5, stronger effect = lower value 0.962 | locus YPL209C, strain IPL1, stronger effect = lower value 0.965 | locus YPR025C, strain CCL1, stronger effect = lower value 0.971 | locus YPR106W, strain ISR1, stronger effect = lower value 0.965 | locus YPR111W, strain DBF20, stronger effect = lower value 0.953 | strain NNK1, stronger effect = lower value 0.95 | strain TSCII, stronger effect = lower value 0.967
active: locus YDL214C, strain PRR2, stronger effect = lower value 0.478 | locus YDR477W, strain SNF1, stronger effect = lower value 0.497 | locus YER123W, strain YCK3, stronger effect = lower value 0.508 | locus YER133W, strain GLC7, stronger effect = lower value 0.492 | locus YFR019W, strain FAB1, stronger effect = lower value 0.647 | locus YGR040W, strain KSS1, stronger effect = lower value 0.53 | locus YGR052W, strain FMP48, stronger effect = lower value 0.5 | locus YGR092W, strain DBF2, stronger effect = lower value 0.365 | locus YHR030C, strain SLT2, stronger effect = lower value 0.308 | locus YHR079C, strain IRE1, stronger effect = lower value 0.334 | locus YHR082C, strain KSP1, stronger effect = lower value 0.492 | locus YHR205W, strain SCH9, stronger effect = lower value 0.359 | locus YJL095W, strain BCK1, stronger effect = lower value 0.464 | locus YJL157C, strain FAR1, stronger effect = lower value 0.47 | locus YJR066W, strain TOR1 (second series), stronger effect = lower value 0.29 | locus YJR066W, strain TOR1, stronger effect = lower value 0.435 | locus YKL048C, strain ELM1, stronger effect = lower value 0.411 | locus YKL067W, strain YNK1, stronger effect = lower value 0.525 | locus YKL101W, strain HSL1, stronger effect = lower value 0.465 | locus YKL203C, strain TOR2, stronger effect = lower value 0.428 | locus YLR113W, strain HOG1, stronger effect = lower value 0.431 | locus YLR133W, strain CKI1, stronger effect = lower value 0.498 | locus YLR403W, strain SFP1, stronger effect = lower value 0.445 | locus YML070W, strain DAK1, stronger effect = lower value 0.535 | locus YMR205C, strain PFK2 (second series), stronger effect = lower value 0.54 | locus YNL020C, strain ARK1, stronger effect = lower value 0.45 | locus YNL183C, strain NPR1, stronger effect = lower value 0.467 | locus YNL307C, strain MCK1 (second series), stronger effect = lower value 0.395 | locus YOL136C, strain PFK27, stronger effect = lower value 0.492 | locus YOR061W, strain CKA2, stronger effect = lower value 0.43 | locus YOR119C, strain RIO1, stronger effect = lower value 0.498 | locus YOR231W, strain MKK1, stronger effect = lower value 0.469 | locus YPL031C, strain PHO85, stronger effect = lower value 0.421 | locus YPL153C, strain RAD53, stronger effect = lower value 0.444 | locus YPL204W, strain HRR25, stronger effect = lower value 0.453 | locus YPL256C, strain CLN2, stronger effect = lower value 0.427

— PubChem BioAssay AID1159580 (chemical genetic matrix, 2015)
